# Screens deposited in PubChem by Broad Institute.
# T cruzi growth-1: T. cruzi proliferation inhibition; 77,000 compounds, 5.9% hits; AID 624255; inhibition, % at 8.34 µM; T. cruzi beta-gal in NIH3T3, GalScreen luminescence, 90 h;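 active = mean inhibition above about 93%, with at least 55% of replicates each passing it, limit read from the data, passing the limit was not always enough; inconclusive = only one of those two conditions holds; inactive = neither condition holds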
# Pf Dd2 growth: P. falciparum Dd2 growth inhibition; SYBR Green, 72 h; active compounds read low; activity change, % at 10 µM; 94,000 compounds, 2.3% hits; in the data active = activity change below about -80%; inconclusive = no clear call, values can overlap the other calls
# C diff HTS: inhibitors of Clostridium difficile growth | growth activity, negative = inhibition, % at 16 µg/mL (by protocol) | 86,000 compounds, 0.25% hits | Clostridium difficile clinical isolate growth, OD600, 24 h; active compounds read low;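 active = mean growth activity at or below -80% and every replicate also at or below -80%; inconclusive = mean at or below -80% but some replicate above -80%; inactive = mean growth activity above -80%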
# T cruzi growth-2: blocks T. cruzi growth in NIH3T3 host cells | shares compounds with T cruzi growth-1 | T. cruzi beta-gal in NIH3T3, GalScreen luminescence, 90 h | inhibition, % at 8.35 µM | 5,600 compounds, 72% hits;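 active = mean replicate inhibition above about 95% and at least 55% of replicates individually reaching it, limit read from the data; inconclusive = only one of the two criteria is met; inactive = neither criterion is met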
# T cruzi growth-3: inhibitors of T. cruzi proliferation | shares compounds with T cruzi growth-1 | T. cruzi beta-gal in NIH3T3, GalScreen luminescence, 90 h | inhibition, % at 2.09 µM | 5,600 compounds, 21% hits;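 active = mean inhibition above about 95%, with at least 55% of replicates also reaching it, limit read from the data; inconclusive = meets just one of the two conditions; inactive = meets neither condition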
# NIH3T3 tox: NIH/3T3 (mouse) viability loss | 5,600 compounds, 14% hits | NIH/3T3 viability, CellTiter-Glo ATP luminescence, 90 h | cytotoxicity (signal decrease), % at 8.35 µM | shares compounds with T cruzi growth-1 | AID 651742;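 active = mean signal decrease across replicates above about 35% based on untreated-well scatter, with enough replicates individually passing, limit read from the data; inconclusive = no rule stated though some were filed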
# 3T3 cytotox 2: kills mouse NIH/3T3 fibroblasts. shares compounds with T cruzi growth-1. NIH/3T3 viability, CellTiter-Glo ATP luminescence, 90 h. inhibition, % at 24.9 µM. 5,600 compounds, 56% hits;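 active = mean loss of cell viability signal at or above a set limit, and enough replicates individually reaching it; inconclusive = meets only the mean limit or only the replicate share; inactive = meets neither condition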
# A number is an active result; i = inactive; ? = inconclusive; nt = not tested or not shown. In the library only some 6.7% were active in any assay of this set; here they are far more common.
SMILES,T cruzi growth-1,Pf Dd2 growth,C diff HTS,T cruzi growth-2,T cruzi growth-3,NIH3T3 tox,3T3 cytotox 2
C[C@H]1CN([C@@H](C)CO)S(=O)(=O)c2ccc(C#CCN(C)C)cc2O[C@@H]1CN(C)C(=O)c1ccccc1F,98.9,i,i,105.4,i,i,i
C[C@H](CO)N1C[C@H](C)[C@@H](CN(C)C)Oc2ccc(NC(=O)CCN3CCOCC3)cc2C1=O,nt,i,i,nt,nt,nt,nt
C[C@H]1CCCCO[C@H](CN(C)S(=O)(=O)c2ccc(F)cc2)[C@@H](C)CN([C@@H](C)CO)C(=O)c2cc(NS(=O)(=O)c3ccc(Cl)cc3)ccc2O1,99,i,i,98,i,i,i
Cc1ccc(S(=O)(=O)N(C)C[C@H]2OCCCC[C@H](C)Oc3ccc(NC(=O)CCCN(C)C)cc3C(=O)N([C@H](C)CO)C[C@@H]2C)cc1,i,i,nt,nt,nt,nt,nt
CC(C)NC(=O)N1[C@@H](C#N)[C@H](c2ccc(C#CC3CCCCC3)cc2)[C@@H]1CO,100,i,i,105,i,i,62
COc1ccc2c3c([nH]c2c1)[C@H](CO)N(C(=O)Nc1ccc(F)cc1)CC31CN(Cc2nccs2)C1,nt,i,i,nt,nt,nt,nt
C[C@H](CO)N1C[C@H](C)[C@@H](CN(C)C(=O)Nc2ccccc2)OCCCC[C@H](C)Oc2ccc(NS(=O)(=O)c3ccccc3)cc2C1=O,nt,i,nt,nt,nt,nt,nt
C[C@@H]1CN([C@@H](C)CO)C(=O)c2cc(NC(=O)Nc3ccc(F)cc3)ccc2O[C@@H](C)CCCCO[C@H]1CN(C)C,i,nt,i,nt,nt,nt,nt
CCCC#Cc1ccc([C@H]2[C@H](CO)N3CCCCN(S(=O)(=O)c4ccccc4C)C[C@@H]23)cc1,96,i,i,i,99,?,103
COc1ccc(NC(=O)N(C)C[C@H]2Oc3ccc(NC(=O)NC4CCCCC4)cc3CC(=O)N([C@@H](C)CO)C[C@@H]2C)cc1,i,i,i,nt,nt,nt,nt
O=S(=O)(c1ccccc1F)N1CCCCN2[C@H](C1)[C@@H](c1ccc(-c3cccnc3)cc1)[C@@H]2CO,i,i,i,nt,nt,nt,nt
O=C(C[C@H]1CC[C@@H]2[C@H](COC[C@@H](O)CN2C(=O)c2cnccn2)O1)NCc1ccc(Oc2ccccc2)cc1,nt,i,i,nt,nt,nt,nt
Cc1ccc(S(=O)(=O)N(C)C[C@H]2OCCCC[C@@H](C)Oc3ccc(NS(=O)(=O)c4ccccc4)cc3C(=O)N([C@@H](C)CO)C[C@@H]2C)cc1,?,i,i,105,i,i,32
C[C@@H]1CN([C@@H](C)CO)C(=O)c2cc(NC(=O)CCCN(C)C)ccc2O[C@@H]1CN(C)C(=O)Nc1ccc2c(c1)OCO2,nt,i,i,nt,nt,nt,nt
CO[C@@H]1CN(C)C(=O)c2cc(NC(=O)Nc3ccc(Cl)cc3)ccc2OC[C@@H](C)NC[C@@H]1C,i,i,i,nt,nt,nt,nt
C[C@@H]1CN([C@@H](C)CO)C(=O)c2cc(NC(=O)Nc3cccc4ccccc34)ccc2O[C@@H](C)CCCCO[C@H]1CN(C)Cc1ccc2c(c1)OCO2,121,i,nt,106,i,i,105
CC(C)C#Cc1ccc([C@@H]2[C@@H](CO)N3CCCCN(CC4CC4)C[C@@H]23)cc1,?,i,i,95,i,?,106
O=C(Nc1ccccc1F)N1CCCCN2[C@H](CO)[C@@H](c3ccc(/C=C/c4ccccc4)cc3)[C@@H]2C1,112,i,i,98,101,i,105
CCC(=O)Nc1ccc2c(c1)OC[C@@H](C)N(C(=O)NC(C)C)C[C@@H](C)[C@H](OC)CN(C)C2=O,nt,i,i,nt,nt,nt,nt
C[C@H]1CN([C@@H](C)CO)C(=O)c2cccc(NS(=O)(=O)c3ccccc3)c2O[C@@H]1CN(C)Cc1ccc(C(=O)Nc2ccccc2N)cc1,nt,i,i,nt,nt,nt,nt
C[C@H](CO)N1C[C@H](C)[C@H](CN(C)Cc2ccncc2)Oc2ncc(/C=C/c3ccccc3)cc2C1=O,i,i,i,nt,nt,nt,nt
Cc1ccccc1-c1ccc(C2[C@H]3CNC[C@@H]2N3Cc2ccc3c(c2)OCO3)cc1 (stereo partly specified),nt,i,i,nt,nt,nt,nt
